Source: PubChem BioAssay
Activity calls are given as the source filed them.

Assays:
[1] = test system: Human papillomavirus type 1a protein E7 (residues 44-93); test: HPV1a E7 fragment binders on microarrays, primary screen, biochemical, small-molecule microarray, residues 44-93, 635 nm fluorescence (AID 1108); conditions: small-molecule microarray binding, fluorescence 635 nm; higher = more signal;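 also: E7 fragment applied at 1 µg/mL in TBST for 1 h at 4 C; score combines spot fluorescence with its signal to noise ratio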
[2] = modulators of HCV replicon luciferase signal, primary screen, HCV replication inhibitor project, Huh7 cells, luciferase reporter (AID 1109); conditions: 48 h, higher = more signal;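 also: huh7 hepatoma cells harbouring a luciferase neomycin HCV replicon reporter; luciferase luminescence as measure of HCV replicon replication; test concentration not given here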
[3] = molecular target: Left-right determination factor 2 (Homo sapiens) (UniProt O00292); test: LEFTY2 binders on small-molecule microarrays, primary screen, biochemical, small-molecule microarray, 635 nm fluorescence scan (AID 1110); conditions: LEFTY2 binding, higher = more signal
[4] = molecular target: Calmodulin-1 (Homo sapiens) (UniProt P0DP23); test: CALM1 binders on microarrays, EGTA buffer, profiling panel, biochemical, small-molecule microarray, Cy5-labelled CALM1 (AID 1111); conditions: Cy5-CALM1 binding fluorescence, higher = more signal;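 also: labelled calmodulin applied in Tris saline Tween buffer holding calcium plus EGTA and DTT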
[5] = molecular target: Calmodulin-1 (Homo sapiens) (UniProt P0DP23); test: calcium-bound CALM1 binders on microarrays, profiling panel, artefact control for SMM control-protein annotation, biochemical, small-molecule microarray, Cy5-labelled CALM1, plus calcium (AID 1112); conditions: Cy5-CALM1 binding fluorescence, higher = more signal;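 also: score merges spot fluorescence with signal to noise from triplicate slides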
[6] = small-molecule microarray binders of probe aWnt5a, primary screen, biochemical, biotinylated probe, 635/667 nm fluorescence (AID 1113); conditions: higher = more signal;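 also: score merges 667 nm fluorescence intensity with signal-to-noise per printed feature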
[7] = small-molecule microarray binders of probe aShh, primary screen, biochemical, biotinylated probe, 635/667 nm fluorescence (AID 1114); conditions: higher = more signal;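 also: probe is biotin-labelled aShh protein from a stem cell growth factor screen; measures binding of labelled protein to compounds printed on the slide; score merges feature fluorescence at 667 nm with signal-to-noise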
[8] = small-molecule microarray binders of probe aNog, primary screen, biochemical, biotinylated probe, 635/667 nm fluorescence (AID 1115); conditions: higher = more signal;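 also: probe is biotinylated aNog protein used at 0.15 µg/mL for 1 h at 4 C; z-score combines 667 nm fluorescence of each spot with its signal to noise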
[9] = molecular target: Torsin-1A-interacting protein 1 (Homo sapiens) (UniProt Q5JTV8); test: LAP1 binders from COS7 cell lysate, primary screen, small-molecule microarray, 635/667 nm fluorescence (AID 1116); conditions: COS7-hLAP1 lysate binding, 635 nm fluorescence, higher = more signal
[10] = molecular target: Alpha-bungarotoxin (Bungarus multicinctus) (UniProt P60615); test: alpha-bungarotoxin binders on microarray, profiling panel, artefact control for SMM control protein annotation, biochemical, small-molecule microarray, Alexa647 label, 635/667 nm fluorescence (AID 1117); conditions: alpha-BTX-A647 binding fluorescence, higher = more signal
Albumin (Bos taurus) = Albumin (Bos taurus) (UniProt P02769); test: bovine serum albumin binders on microarray, profiling panel, artefact control for SMM control protein annotation, biochemical, small-molecule microarray, Alexa647 label, 635/667 nm fluorescence (AID 1118); conditions: BSA-A647 binding, fluorescence 635 nm, higher = more signal;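 also: score merges 667 nm emission intensity and signal-to-noise per printed compound spot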
[11] = small-molecule microarray binders of probe aXIP, primary screen, biochemical, NeuroSMM set, 635/667 nm fluorescence (AID 1119); conditions: higher = more signal, called active from +8 up or from −8 down;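 also: probe is the protein aXip251-270 applied at 1 µg/mL to compound-printed slides; binding of probe to printed compounds measured as 667 nm fluorescence plus signal to noise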
[12] = small-molecule binders of probe aNOTCH3, primary screen, biochemical, small-molecule microarray, 635/667 nm fluorescence (AID 1120); conditions: higher = more signal;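 also: probe is a biotin-tagged antibody raised against NOTCH3 rather than NOTCH3 protein; score merges spot fluorescence near 667 nm with spot signal to noise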
[13] = small-molecule binders of probe aNOTCH2, primary screen, biochemical, small-molecule microarray, 635/667 nm fluorescence (AID 1121); conditions: higher = more signal;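 also: score merges feature fluorescence read at 667 nm with its signal to noise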
[14] = molecular target: Carbonic anhydrase 2 (Homo sapiens) (UniProt P00918); test: CAII small-molecule binders, profiling panel, biochemical, small-molecule microarray, Alexa647-labelled CAII (AID 1122); conditions: CAII-A647 binding fluorescence, higher = more signal
[15] = COS7 lysate on small-molecule microarray, probe aHis, 635 nm (AID 1123); conditions: COS7 cell lysate, fluorescence, higher = more signal;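 also: z-score combines 667nm fluorescence intensity with signal-to-noise per printed compound spot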
[16] = compound binding in COS7 lysate, probe aLAP1, primary screen, cell lysate, small-molecule microarray (AID 1124); conditions: probe aLAP1, fluorescence, higher = more signal;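 also: lysate comes from COS7 cells expressing LAP1 and is applied at 0.3 µg/mL; score merges spot fluorescence near 667 nm with signal-to-noise over triplicate slides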
Sam68 (KHDRBS1) = test: Sam68 small-molecule binders, primary screen, biochemical, small-molecule microarray, 635 nm fluorescence (AID 1125); conditions: small-molecule microarray binding, higher = more signal;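 also: score merges 667 nm channel intensity with signal to noise over triplicate slides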
[17] = test system: Chordin-like protein 2 (CHRDL2); test: CHRDL2 small-molecule binders, primary screen, biochemical, small-molecule microarray, 635 nm fluorescence (AID 1126); conditions: small-molecule microarray binding, fluorescence 635 nm; higher = more signal;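 also: printed compound slides probed with Chrdl2 protein at 4 µg/mL for 1 h at 4 C; score merges 667 nm emission intensity with signal to noise over three replicate slides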
[18] = molecular target: Concanavalin-A (Canavalia ensiformis) (UniProt P02866); test: ConA small-molecule binders, primary screen, artefact control for SMM control protein annotation, biochemical, small-molecule microarray, Alexa647 label, 635 nm (AID 1127); conditions: ConA-A647 binding fluorescence, higher = more signal;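 also: z combines 667 nm emission intensity with signal-to-noise across three replicate slides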
Sequence of Concanavalin-A (Canavalia ensiformis) (P02866 whole entry, looked up): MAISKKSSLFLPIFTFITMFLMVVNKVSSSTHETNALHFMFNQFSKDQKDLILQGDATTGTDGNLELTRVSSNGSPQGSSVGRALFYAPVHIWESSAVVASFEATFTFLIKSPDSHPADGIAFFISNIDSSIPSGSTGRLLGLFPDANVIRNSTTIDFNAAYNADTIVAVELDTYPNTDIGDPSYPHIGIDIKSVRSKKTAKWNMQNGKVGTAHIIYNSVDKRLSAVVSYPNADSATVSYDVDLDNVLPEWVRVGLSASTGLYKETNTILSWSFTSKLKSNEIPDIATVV

Sequence of Torsin-1A-interacting protein 1 (Homo sapiens) (Q5JTV8 whole entry, looked up): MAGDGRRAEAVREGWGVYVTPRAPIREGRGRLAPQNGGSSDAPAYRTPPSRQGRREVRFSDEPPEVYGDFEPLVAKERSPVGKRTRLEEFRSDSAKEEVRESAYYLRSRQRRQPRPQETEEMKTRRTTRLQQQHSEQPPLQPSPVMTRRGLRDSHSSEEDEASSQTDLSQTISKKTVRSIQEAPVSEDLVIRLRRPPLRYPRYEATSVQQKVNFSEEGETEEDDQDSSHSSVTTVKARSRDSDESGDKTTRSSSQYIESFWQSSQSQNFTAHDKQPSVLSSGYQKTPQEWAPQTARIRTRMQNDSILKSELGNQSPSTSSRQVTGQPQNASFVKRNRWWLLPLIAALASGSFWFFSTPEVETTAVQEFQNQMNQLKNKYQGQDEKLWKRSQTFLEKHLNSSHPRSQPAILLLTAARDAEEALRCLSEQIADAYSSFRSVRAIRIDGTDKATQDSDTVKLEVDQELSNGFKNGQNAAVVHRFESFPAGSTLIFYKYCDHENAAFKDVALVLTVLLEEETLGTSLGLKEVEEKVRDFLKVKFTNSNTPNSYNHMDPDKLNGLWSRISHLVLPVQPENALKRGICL
Sequence of Left-right determination factor 2 (Homo sapiens) (O00292 whole entry, looked up): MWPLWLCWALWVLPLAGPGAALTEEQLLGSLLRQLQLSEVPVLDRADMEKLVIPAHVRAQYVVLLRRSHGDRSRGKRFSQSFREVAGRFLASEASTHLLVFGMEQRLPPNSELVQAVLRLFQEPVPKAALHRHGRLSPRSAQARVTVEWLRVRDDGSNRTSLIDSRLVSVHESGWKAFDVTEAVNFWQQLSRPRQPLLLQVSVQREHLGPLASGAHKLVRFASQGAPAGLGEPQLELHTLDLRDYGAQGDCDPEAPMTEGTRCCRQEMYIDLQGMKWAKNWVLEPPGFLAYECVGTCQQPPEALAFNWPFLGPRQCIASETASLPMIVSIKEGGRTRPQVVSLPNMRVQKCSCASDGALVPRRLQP
Sequence of Albumin (Bos taurus) (P02769 whole entry, looked up): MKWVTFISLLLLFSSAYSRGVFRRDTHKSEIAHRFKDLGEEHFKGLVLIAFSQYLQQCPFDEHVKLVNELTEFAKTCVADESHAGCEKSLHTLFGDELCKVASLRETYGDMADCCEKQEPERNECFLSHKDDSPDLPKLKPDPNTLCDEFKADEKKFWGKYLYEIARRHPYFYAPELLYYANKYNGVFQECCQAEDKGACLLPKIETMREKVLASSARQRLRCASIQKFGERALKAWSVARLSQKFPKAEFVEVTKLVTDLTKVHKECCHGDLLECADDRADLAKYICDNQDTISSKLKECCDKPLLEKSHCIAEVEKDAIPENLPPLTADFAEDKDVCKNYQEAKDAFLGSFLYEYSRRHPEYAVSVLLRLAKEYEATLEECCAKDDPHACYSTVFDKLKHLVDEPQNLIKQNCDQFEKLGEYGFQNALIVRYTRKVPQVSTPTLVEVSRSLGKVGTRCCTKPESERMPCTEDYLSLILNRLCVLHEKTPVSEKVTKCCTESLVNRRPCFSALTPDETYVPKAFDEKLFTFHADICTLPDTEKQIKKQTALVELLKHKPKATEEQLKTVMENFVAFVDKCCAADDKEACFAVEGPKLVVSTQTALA
Sequence of Alpha-bungarotoxin (Bungarus multicinctus) (P60615 whole entry, looked up): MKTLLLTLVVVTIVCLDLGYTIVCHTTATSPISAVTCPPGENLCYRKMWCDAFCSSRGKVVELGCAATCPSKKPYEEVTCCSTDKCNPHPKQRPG

| Structure (SMILES) | composite z-score [1] | z-score [2] | composite z-score [3] | composite z-score [4] | composite z-score [5] | composite z-score [6] | composite z-score [7] | composite z-score [8] | composite z-score [9] | composite z-score [10] | composite z-score (Albumin (Bos taurus)) | composite Z-score [11] | composite z-score [12] | composite z-score [13] | composite z-score [14] | composite z-score [15] | composite z-score [16] | composite z-score (Sam68 (KHDRBS1)) | composite z-score [17] | composite z-score [18] |
| --- | --- | --- | --- | --- | --- | --- | --- | --- | --- | --- | --- | --- | --- | --- | --- | --- | --- | --- | --- | --- |
| O=C1C[C@@](C(=O)O)(c2ccc([N+](=O)[O-])cc2)[C@@H](c2ccc(CO)cc2)N1C1CCCCC1 | 1.45 | -1.67 | 0.245 | 1.2 | 0.161 | 0.0037 | 0.116 | -0.485 | 0.493 | 1.07 | 0.88 | 0.628 (inactive) | 0.204 | -0.0029 | 0.508 | 2.02 | 0.281 | 1.34 | 0.0583 | 1.05 |
| COc1ccc(C(O)C2C=CC3C(=O)NC(=O)C3N2Nc2ccc(Cl)cc2Cl)c2ccccc12 (stereo not given) | 0.795 | -0.0178 | -0.65 | 2.02 | 1.08 | -0.181 | -0.116 | -1.02 | 0.693 | 1.17 | 0.678 | 0.309 (inactive) | 0.0328 | 0.0856 | 0.602 | 1.94 | 0.709 | 0.35 | -0.359 | 0.934 |
| COc1ccc([Si](C)(C)[C@@H]2[C@@H](CC(=O)N3CCC[C@H]3CO)O[C@]3(C(=O)N(Cc4cccc(N5CCCCC5=O)c4)c4ccccc43)[C@H]2C)cc1 | 0.845 | -2.57 | 0.415 | 0.336 | 0.0654 | -0.148 | 0.0723 | 0.21 | 0.191 | 1.22 | -0.101 | 1.39 (inactive) | -0.0098 | -0.127 | 0.583 | 1.97 | 0.433 | 1.07 | 0.781 | 1.11 |
| CCCCCCc1nc(Cc2cc(OC)c(OC)c(OC)c2)cc2c1[Si](C(C)C)(C(C)C)O[C@H]2c1ccccc1 | 0.192 | -2.41 | 0.851 | -0.0875 | -0.593 | -0.124 | 0.235 | 0.0646 | -0.142 | 0.889 | -0.261 | 0.688 (inactive) | -0.0647 | -0.166 | -0.117 | -0.327 | -0.589 | 0.523 | 0.52 | 0.118 |
| O=C1[C@H]2C=C(I)[C@H](C[C@@H]2c2ccccc2)[C@@]12CO2 | -0.0983 | -3.6 | 0.208 | -0.68 | -0.661 | -0.0977 | -0.117 | -0.172 | 0.126 | 0.0292 | -0.406 | -0.623 (inactive) | -0.0647 | -0.153 | -0.154 | -0.234 | -0.225 | 0.0643 | 0.664 | -0.267 |
| C=C(/C(=C/C[C@@H](OC(C)=O)c1cccc(OCCO)c1)c1cnc2ccccc2c1)C(C)C | 0.858 | -1.96 | 0.54 | -0.24 | -0.51 | -0.0045 | -0.0709 | -0.326 | 1.02 | 1.3 | 0.286 | 0.19 (inactive) | -0.0787 | -0.124 | 0.803 | 1.26 | -0.149 | 0.869 | 1.38 | 0.629 |
| CN(C)C(=O)[C@]1(Cc2ccccc2)N=C(c2ccc(OCCCO)cc2)O[C@@H]1c1ccccc1CN=[N+]=[N-] | 1.41 | -2.79 | -0.273 | 1.09 | 0.781 | 0.027 | 0.116 | -0.294 | 1.62 | 1.15 | 0.981 | 0.0333 (inactive) | 0.34 | 0.0488 | 0.582 | 2.63 | 0.407 | 1.31 | -0.321 | 0.922 |
| COc1ccc([Si](C)(C)[C@H]2[C@H](CC(=O)N3CCC[C@H]3CO)O[C@@]3(C(=O)N(Cc4ccc(N5CCCCC5=O)cc4)c4ccccc43)[C@@H]2C)cc1 | 1.4 | -1.46 | 0.721 | 0.441 | -0.393 | -0.0239 | 0.0639 | 1.32 | 1.15 | 1.62 | 0.664 | -0.765 (inactive) | 0.212 | -0.108 | 0.292 | 1.27 | 0.0516 | 1.3 | 0.824 | 1.18 |
| CO[C@H]1O[C@H](CO)[C@@H](OC(=O)Nc2ccccc2-c2ccccc2)[C@H](OC(=O)Nc2ccccc2)[C@H]1OC(=O)Nc1ccccc1 | 0.922 | -2.49 | 0.732 | 1.27 | -0.144 | 0.169 | 0.269 | 0.225 | 1.07 | 1.64 | 0.167 | -0.295 (inactive) | 0.199 | -0.0846 | 0.701 | 2.41 | 0.268 | 1.3 | 0.697 | 1.15 |
| CC(C)C(=C=CC[C@H](O)c1ccccc1OCCO)C[C@H](O)c1cc(Cl)cc(Cl)c1O | 1.46 | -1.99 | 0.0124 | 0.195 | 0.271 | -0.106 | 0.0048 | 0.158 | 0.962 | 0.919 | 0.791 | -0.275 (inactive) | 0.141 | -0.106 | 0.664 | 1.48 | 0.114 | 1.31 | -0.114 | 1.14 |
| CC(C)C[C@@H]1NC(=O)[C@@]23C(=O)N[C@@H](Cc4ccccc4)C2[C@H](C)[C@@]2(C)O[C@H]2C3/C=C/C/C=C\CNC(=O)CNC1=O (stereo not given in full) | 0.346 | 0.349 | 0.259 | -0.535 | -0.963 | -0.0478 | -0.138 | -0.125 | 0.189 | 0.49 | 0.0829 | -0.568 (inactive) | -0.0869 | -0.14 | 0.719 | 0.283 | 0.0471 | 0.613 | 0.322 | 0.423 |
